PubChem BioAssay (NCI)
About 83,000 compounds went through this panel and 20% of them were active in at least one assay; those are over-represented in the sample as a whole.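 Compound tested at a single concentration for 48 hours in 96-well plates; a percent growth value below 10 was scored as active.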 Values without a mark were called inactive. Calls of active or inactive are those of the source.

System: HL-60(TB) leukemia
Assay: NCI-60 one-dose screen, 48 h (100 = growth as untreated, 0 = no growth, -100 = all killed)
Conditions: 10 µM unless noted

How did the growth turn out when `Nc1nc(-c2ccccc2)cc(-c2cc3ccccc3nc2Cl)n1` was run?
Its growth is 51.6%.

How did the growth turn out when `COc1ccc(C(=O)/C=C/c2cc(F)cc(C(F)(F)F)c2)cc1S(N)(=O)=O` was run?
Its growth is -4.63% (active).

Which growth does the source give for `COc1cccc(COc2ccc(/C=C3\Oc4cc(O)ccc4C3=O)cc2)c1` here?
The growth was 79.5%.

With `COC(=O)c1c(C(=O)OC)c2ccc3c4ccccc4ccc3n2c1C(=O)OC` as the molecule, how does the growth read?
Its growth is 111%.

With `O=C1Nc2ccc(F)cc2/C1=C/C(=O)c1cc2ccccc2oc1=O` as the molecule, how does the growth read?
Its growth is 85.6%.

Which growth does the source give for `O=C(c1cc2cc(OCCCN3CCC3)ccc2[nH]1)N1C[C@@H](CCl)c2c1cc(OCc1ccccc1)c1ccccc21` here?
The growth was -33.7% (active).

`COc1ccc(-c2ccnc(SCc3cc4ccccc4[nH]c3=O)n2)cc1` was tested. Which growth did it give?
The growth was 34.1%.

For `CCCCCCCCc1ccc(C(=O)Nc2ccc(C)cc2C(=O)O)cc1C`, which growth is on record?
Its growth is 102%.

`CCN(CC)C(=O)N/C(N)=N/c1nc2ccccc2s1` was tested. Which growth did it give?
The growth was 52.1%.

Which growth does the source give for `COc1cc2c3c(n(CCCN4CCOCC4)c(=O)c2cc1OC)-c1nc2c(cc1C3=O)OCO2` here?
Its growth is 65.2%.

How did the growth turn out when `COc1ccc(OC)c(/C=N/NC(=O)c2ccc3nc(-c4ccc(Cl)cc4)[nH]c3c2)c1` was run?
Its growth is 87.1%.

How did the growth turn out when `CNS(=O)(=O)c1ccc(Nc2ccc(C(F)(F)F)cc2)c(-c2cn(C)cn2)c1` was run?
The growth was 48%.

With `Cc1cc(C(F)(F)F)ccc1C(=O)Nc1sc2c(c1C#N)CCC(=O)C2` as the molecule, how does the growth read?
Its growth is -14.5% (active).

With `CC(=O)Oc1ccccc1C(=O)[Se]CC(=O)Nc1cccc(C(F)(F)F)c1` as the molecule, how does the growth read?
The growth was -14.9% (active).

`C#C[C@]1(O)CC[C@H]2[C@@H]3CC=C4c5sc(-c6ccc(O)c(O)c6)nc5CC[C@]4(C)[C@H]3CC[C@@]21C` was tested. Which growth did it give?
The growth was -54.1% (active).

Which growth does the source give for `COc1cc(C2CC(c3ccccc3)=Nc3c(N)nc(N)nc3N2)ccc1Oc1nc(NCCO)nc(N2CCOCC2)n1` (stereo not drawn) here?
Its growth is 93.5%.

With `O=[N+]([O-])c1cccc(-c2nnc3c(/C=C/c4ccccc4O)nc4ccccc4n23)c1` as the molecule, how does the growth read?
Its growth is 52.5%.

Which growth does the source give for `COc1ccc(/C=C/c2nc3ccccc3c(=O)n2CC(=O)Nc2ccccc2)cc1` here?
The growth was 94.1%.

Which growth does the source give for `CN1C(=O)N(C)C2SC(N/N=C/c3ccc(F)cc3)=NC21` (stereo not drawn) here?
Its growth is -4.65% (active).

With `O=C(c1ccc(Cl)cc1)C1[C@H](c2ccc(Br)cc2)[C@@H](c2ccccc2)NC12C(=O)Nc1ccc(Cl)cc12` (stereo partly drawn) as the molecule, how does the growth read?
The growth was -45.2% (active).

For `CN1C(=O)/C(=C/c2ccco2)S/C1=N/c1nccs1`, which growth is on record?
The growth was 102%.

Which growth does the source give for `N#Cc1ccc(/C=N/NC(=O)c2[nH]c3ccc(Br)cc3c2-c2ccccc2)o1` here?
The growth was -25.1% (active).

For `O=C(Nc1ccc(F)c(Cl)c1)c1cc(-c2ccc(F)cc2F)ccc1O`, which growth is on record?
The growth was -41.3% (active).

`CC1=C(C(=O)Nc2ccccc2)C(c2cccc(Cl)c2Cl)n2c(nc3ccccc32)N1` (stereo not drawn) was tested. Which growth did it give?
Its growth is 9.78% (active).

With `Clc1ccc(Nc2nnc(-c3c[nH]c4ccccc34)o2)cc1` as the molecule, how does the growth read?
The growth was 43.4%.

Which growth does the source give for `CCN1C(=O)N(CC)C2NNC(Sc3c(C(=O)O)c4ccccc4n(CCC(C)C)c3=O)=NC21` (stereo not drawn) here?
The growth was -48.1% (active).

How did the growth turn out when `COc1ccc(-c2ccnc(SCc3cc4cc(Cl)ccc4[nH]c3=O)n2)cc1` was run?
Its growth is 120%.

For `COc1ccc(-c2cc(C(=O)N=Nc3c(O)[nH]c4ccc(Cl)cc34)c3ccccc3n2)cc1`, which growth is on record?
The growth was 96%.

For `COc1ccc2c(c1)c(-c1cc(N)n3nc(-c4c[nH]c5ccccc45)cc3n1)cn2C`, which growth is on record?
Its growth is -32.4% (active).

`CC1CC(c2ccc(N(C)C)cc2)=NN1c1nc(O)c(C2=c3cc(Br)ccc3=NC2=O)s1` (stereo not drawn) was tested. Which growth did it give?
Its growth is 68.7%.

Which growth does the source give for `O=C1Nc2ccc(Cl)cc2/C1=C/c1cccc(OCc2ccccc2)c1` here?
Its growth is 8.8% (active).

How did the growth turn out when `COc1ccc2c(c1)c(-c1cc(N)n3nc(-c4cn(C)c5ccccc45)cc3n1)cn2C` was run?
Its growth is -33.1% (active).

For `CCOc1ccc2ncc(C#Cc3cncc(C(=O)Nc4ccc(CN5CCN(C)CC5)c(C(F)(F)F)c4)c3)n2n1`, which growth is on record?
The growth was 1.2% (active).

Which growth does the source give for `CC(C)c1ccc2c(N)c(C(=O)Nc3ccc(C(F)(F)F)cn3)sc2n1` here?
Its growth is 46.8%.

`COc1ccc(C(=O)NNC(=O)CSc2nc3sc4c(c3c(=O)n2-c2ccc(Cl)cc2)CCCC4)cc1` was tested. Which growth did it give?
Its growth is 64.5%.

How did the growth turn out when `COc1cccc(/C=C2\N=C(C)N(CCc3ccc(S(N)(=O)=O)cc3)C2=O)c1` was run?
The growth was 89.4%.

`CCOc1ccc(/C=N/NC(=O)Cn2nc(Cc3ccc(OC)cc3)c3onc(C)c3c2=O)cc1` was tested. Which growth did it give?
Its growth is 57.5%.

With `O=C(CNc1nc(-c2ccccc2)cs1)Nc1ccc(Br)cc1` as the molecule, how does the growth read?
The growth was -40.4% (active).

`O=C(CSc1nc2sc3c(c2c(=O)n1-c1ccc(Cl)cc1)CCCC3)N/N=C/C=C/c1ccccc1` was tested. Which growth did it give?
Its growth is 64.5%.

How did the growth turn out when `COc1ccc(-c2cc(-c3cc(C(C)C)c(O)cc3C)nn2-c2ccc(S(N)(=O)=O)cc2)cc1` was run?
Its growth is 9.51% (active).

With `O=C(Cc1c(-c2ccccc2[N+](=O)[O-])n(-c2ncnc3c2c(-c2ccccc2)c(-c2ccccc2)n3Cc2ccccc2)[nH]c1=O)c1ccc(Cl)c(Cl)c1` as the molecule, how does the growth read?
Its growth is 1.19% (active).

With `Brc1ccc(N/N=C/c2c[nH]c3ccc(Br)cc23)nc1` as the molecule, how does the growth read?
Its growth is -17.2% (active).

For `Cc1cccc(Nc2nc3ccccc3nc2/C=C/c2ccc(F)cc2)c1`, which growth is on record?
Its growth is 97.3%.

Which growth does the source give for `O=C(O)CC1S/C(=N/N=C/c2nc3ccccc3s2)NC1=O` (stereo not drawn) here?
The growth was 98.4%.

How did the growth turn out when `COc1ccc2[nH]c(=O)c(CSc3ccccc3Nc3nccc(-c4ccc(C(F)(F)F)cc4)n3)cc2c1` was run?
Its growth is 1.94% (active).

Which growth does the source give for `O=C(CSc1nnc(-c2c[nH]c3ccccc23)n1-c1ccccc1)c1ccc(Br)cc1` here?
The growth was 44.5%.

`O=C(CSc1nnc(-c2c[nH]c3ccccc23)n1-c1ccccc1)Nc1ccc(C(=O)/C=C/c2ccc(Br)cc2)cc1` was tested. Which growth did it give?
The growth was 83.2%.

With `O=C(C1=CNC(=S)NC1c1ccc(O)cc1)c1cc2ccccc2oc1=O` (stereo not drawn) as the molecule, how does the growth read?
Its growth is 79.5%.

Which growth does the source give for `CC(=O)Nc1ccc(-n2cnc3cc(-c4ccc(O)cc4)ccc32)cc1C(F)(F)F` here?
The growth was 4.45% (active).

How did the growth turn out when `COc1cc2c(c(OC)c1OC)C(=O)CC(c1cccc(NC(=O)c3cc([N+](=O)[O-])ccc3Cl)c1)O2` (stereo not drawn) was run?
The growth was 34.1%.

With `CCCCCCCCCCCCCCCCCC(=O)Nc1ccc(OC)cc1` as the molecule, how does the growth read?
Its growth is 90.3%.

How did the growth turn out when `COc1c(F)ccc(C(=O)Nc2ccc3nc(NC(=O)C4CCCN(S(=O)(=O)C5CC5)C4)sc3c2)c1F` (stereo not drawn) was run?
The growth was 32.4%.

With `CC[C@]12C=CCN3CC[C@@]4(c5cc(C#CCNc6ccc(C)c(Nc7nccc(-c8cccnc8)n7)c6)c(OC)cc5N(C)[C@H]4[C@@](O)(C(=O)OC)[C@@H]1OC(C)=O)C32` (stereo partly drawn) as the molecule, how does the growth read?
The growth was 30.8%.

`COc1ccc(CCN2C(=O)/C(=C/c3csc(C#N)n3)SC2=S)cc1OC` was tested. Which growth did it give?
Its growth is -18% (active).

For `Cc1ccc(-c2ccc(SCC(=O)Nc3ccc(S(N)(=O)=O)cc3Br)nn2)cc1`, which growth is on record?
The growth was 100%.

How did the growth turn out when `COc1ccc(-c2cc(C(=O)N=Nc3c(O)[nH]c4ccc(F)cc34)c3ccccc3n2)cc1` was run?
The growth was 51.6%.

For `COC(=O)c1cc(C(=O)C(F)(F)F)n2c3ccccc3c3ccccc3c12`, which growth is on record?
Its growth is 99.5%.

Which growth does the source give for `CN(C)c1nc(NCCNS(=O)(=O)c2ccc(C(=O)/C=C/c3ccc(C(F)(F)F)cc3)cc2)nc(N2CCOCC2)n1` here?
The growth was -25.1% (active).

How did the growth turn out when `O=C(COc1ccc(NC(=O)Nc2ccc(Cl)c(Cl)c2)cc1)N=Nc1c(O)[nH]c2ccc([N+](=O)[O-])cc12` was run?
Its growth is 92.4%.

Which growth does the source give for `Cc1ccc2c(N)c(C(=O)Nc3ccc(-c4ccccc4)cc3)sc2n1` here?
Its growth is 38.7%.

Which growth does the source give for `COc1ccc(C2=Nc3c(N)nc(N)nc3NC(c3ccc(Oc4nc(Nc5ccc(F)cc5)nc(N(C)C)n4)c(OC)c3)C2)cc1` (stereo not drawn) here?
Its growth is 32.6%.

`C=CC[N+](C)(C)CCn1c2ccccc2c2nc3cc(C)c(C)cc3nc21` was tested. Which growth did it give?
The growth was 97.7%.

With `CN(C)CCOc1ccc(C(=O)C2[C@H](c3ccc(Cl)cc3)[C@@H](c3ccccc3)NC23C(=O)Nc2ccc(Cl)cc23)cc1` (stereo partly drawn) as the molecule, how does the growth read?
Its growth is -75.6% (active).

How did the growth turn out when `O=C(c1ccc(O)cc1)C1[C@H](c2ccc(Cl)cc2)[C@@H](c2ccccc2)NC12C(=O)Nc1ccc(Br)cc12` (stereo partly drawn) was run?
Its growth is -33.9% (active).

`CCCCCCCCCCCCCCCCCCCC(=O)NCCc1c[nH]c2ccc(OC(=O)CCCC(=O)OCCOOCCOOCCOOCCOOCCOOCCOOCCOOCCOOCCOOCCOOCCOOCCOC)cc12` was tested. Which growth did it give?
Its growth is -29.3% (active).

Which growth does the source give for `COc1cc(/C=C/C(=O)c2ccc(C)cc2)ccc1Oc1nc(Nc2ccc(F)cc2)nc(N(C)C)n1` here?
The growth was 41.7%.

How did the growth turn out when `O=C(CSc1nnc(-c2c[nH]c3ccccc23)n1-c1ccccc1)Nc1ccc(C(=O)/C=C/c2ccccc2Cl)cc1` was run?
The growth was 78%.

With `N#Cc1c(NC(=O)c2ccc(C(F)(F)F)c(Cl)c2)sc2c1CCC(=O)C2` as the molecule, how does the growth read?
The growth was -14.4% (active).

With `O=C(Cc1ccc2c(c1)CN(C1CCC(=O)NC1=O)C2=O)NCCc1ccccc1` (stereo not drawn) as the molecule, how does the growth read?
Its growth is -19.2% (active).

With `Nc1cc2ccccc2c(=O)n1NC(=O)c1ccc(Br)cc1` as the molecule, how does the growth read?
The growth was 99.4%.

How did the growth turn out when `O=c1[nH]c2ccc(Cl)cc2cc1CSc1ccc(Nc2nccc(-c3ccc4ccccc4c3)n2)cc1` was run?
Its growth is 91.4%.

`CC(=O)Nc1ccc(-c2cn(-c3cccc(C(=O)Nc4ccc(Cl)c(C(F)(F)F)c4)c3)nn2)cn1` was tested. Which growth did it give?
Its growth is 35%.

With `O=C(Nc1ccc(Br)cc1)Nc1ccc(-c2ccc3c(c2)NC(=O)/C3=C\c2ccc[nH]2)cc1` as the molecule, how does the growth read?
The growth was 33.4%.
